Compound activity as filed in PubChem.
sEH act: increases human soluble epoxide hydrolase activity. purified human sEH enzymatic activity, activator screen. P34913. activation, % at 2 µM. 0.04% of 91,000 active; in the data active means activation above about 37%
Target sequence (P34913 whole entry, looked up): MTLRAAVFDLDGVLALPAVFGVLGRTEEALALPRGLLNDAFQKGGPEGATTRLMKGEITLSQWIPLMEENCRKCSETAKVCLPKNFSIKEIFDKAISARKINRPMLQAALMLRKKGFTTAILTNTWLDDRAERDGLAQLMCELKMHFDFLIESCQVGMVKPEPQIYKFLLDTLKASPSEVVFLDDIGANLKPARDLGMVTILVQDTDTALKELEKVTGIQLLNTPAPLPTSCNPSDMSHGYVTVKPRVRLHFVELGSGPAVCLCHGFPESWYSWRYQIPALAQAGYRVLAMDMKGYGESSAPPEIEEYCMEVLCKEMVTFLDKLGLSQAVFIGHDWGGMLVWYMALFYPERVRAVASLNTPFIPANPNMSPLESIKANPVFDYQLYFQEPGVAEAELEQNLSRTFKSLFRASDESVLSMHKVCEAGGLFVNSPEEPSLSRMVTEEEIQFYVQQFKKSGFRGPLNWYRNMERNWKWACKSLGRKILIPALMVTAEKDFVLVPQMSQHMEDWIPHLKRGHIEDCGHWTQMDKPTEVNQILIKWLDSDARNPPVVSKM
CYP2C9 inhib: blocks human cytochrome P450 2C9; CYP2C9 Supersomes, luciferin-H conversion, luminescence; inhibition, % at 5 µM; AID 777; 20% of 96,000 active; P11712;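 active means blocking of liver enzyme CYP2C9 beyond about 50% at 5 µM, limit read from the data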
CYP2C9 act: activators of human CYP2C9; recombinant CYP2C9, luciferin-H conversion, luminescence; hits give high values; factor 1 = untreated enzyme, 0 = blocked; AID 1024; activation factor at 5 µM; P11712; 1.4% of 96,000 active;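 active means activation factor of 2 or more for CYP2C9 at a 5 µM dose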;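 further: 0 = sulfaphenazole-blocked wells and 1 = vehicle-only wells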
CYP2C19 inh: blocks human cytochrome P450 2C19 | CYP2C19 Supersomes, luciferin-H EGE luminescence, 30 min | P33261 | 21% of 96,000 active | inhibition, % at 5 µM;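 active means CYP2C19 inhibition above a set limit at 5 µM in the primary screen, cut at about 50% in these data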;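 further: plate controls were negative control wells for no effect and 2.5 mM tranylcypromine positive control for full effect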
sEH inh: soluble epoxide hydrolase (human) inhibition; inhibition, % at 2 µM; P34913; 0.34% of 91,000 active; recombinant human sEH enzymatic activity assay; AID 707; in the data active means inhibition above about 80%
CYP2C19 act: increases human CYP2C19 enzyme activity. recombinant CYP2C19, luciferin-H EGE luminescence; hits give high values; 0 = fully inhibited enzyme, 1 = untreated enzyme. activation factor at 5 µM. 96,000 tested, under 10 active;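 active means activation factor of at least 2 at 5 µM in the primary screen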;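 further: 0 = wells with 2.5 mM tranylcypromine and 1 = vehicle-only wells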
The depositor's hits bear a star; . = no result shown. Only some compounds are listed: those with a hit (about 27% of all), similar ones and a draw of the others.

SMILES	sEH act	CYP2C9 inhib	CYP2C9 act	CYP2C19 inh	sEH inh	CYP2C19 act
CCCN(CCC)CCNC(=O)C(NS(=O)(=O)c1ccc2c(c1)CCC(=O)N2)c1ccccc1 (configuration not stated)	1	1	1	-3	-5	1
CCOC(=O)N1CCN(C(=O)c2ccc(C)c(S(=O)(=O)Nc3cccc(C)c3C)c2)CC1	6	98*	0	54*	-8	0.5
CCN(CC)CCCNC(=O)c1cc(-c2ccc(Cl)c(Cl)c2)on1	0	6	0.9	-3	2	1
Cc1cc(N2CCCCC2)nc(SCc2ccc(C#N)cc2)n1	-14	63*	0.4	49	14	0.5
Nc1nc(SCC(=O)NC2CCCC2)[nH]c(=O)c1-c1ccccc1	-10	17	0.8	29	10	0.7
C=CCn1c(C(C)NC(=O)CCC)nc2ccccc21 (configuration not stated)	-6	.	.	.	6	.
CC1CCCC2(C1)NC(=S)N(c1ccccc1)N2 (configuration not stated)	-8	21	0.8	42	9	0.6
N=C1N(/N=C/c2ccccc2)C(=Nc2ccccc2)C(=S)N1c1ccccc1	-1	.	.	.	1	.
O=C(NCc1ccncc1)c1c(F)c(F)c(F)c(F)c1F	4	67*	0.3	24	-6	0.8
Cn1c(-c2ccc[nH]c2=O)nc2cc(Cl)ccc21	5	.	.	.	-4	.
Cc1ccc(C2CC(c3cccc(C)c3)n3ncnc3N2)cc1 (configuration not stated)	-1	57*	0.4	96*	5	0
N#Cc1nc(-c2ccco2)oc1NCCc1ccccc1	-7	75*	0.2	96*	6	0
CCOc1cc(C2C(C#N)=C(N)Oc3n[nH]c(-c4ccccc4)c32)ccc1O (configuration not stated)	.	94*	0.1	71*	.	0.3
Cc1nc(SCC(=O)c2ccc(Cl)s2)c2oc3ccccc3c2n1	-2	22	0.8	24	1	0.8
CSc1nc2ccc(NS(=O)(=O)c3ccc(Cl)s3)cc2s1	9	100*	0	100*	-12	0
CCOc1c(OC(C)=O)ccc(/C=C2\N=C(SCC)SC2=O)c1[N+](=O)[O-]	1	20	0.8	4	-1	1
Cn1c(NC(=O)c2ccco2)cc(=O)n(C)c1=O	.	4	1	2	.	1
COc1ccc(C2C(C#N)=C(C)NC3=C2S(=O)(=O)c2ccccc23)cc1 (configuration not stated)	12	.	.	.	-9	.
O=S(=O)(NC1=NCCC1)c1ccc(F)cc1	-2	14	0.9	9	4	0.9
O=C(O)CCNC(=O)c1ccc(Br)o1	.	-8	1.1	-10	.	1.1
CCOC(=O)c1cc(C#N)c(SCC(=O)c2cc(C#N)c(SC)nc2C)[nH]c1=O	.	74*	0.3	35	.	0.6
O=C1/C(=C/c2cccnc2)Sc2ccccc21	0	66*	0.3	78*	2	0.2
O=C1CC(c2ccco2)Cc2nc(Nc3nc(-c4ccccc4)c4ccccc4n3)ncc21 (configuration not stated)	5	68*	0.3	59*	-6	0.4
O=C(COC(=O)c1ccc(S(=O)(=O)NCc2ccco2)cc1)NC1CCCCC1	-69	31	0.7	3	68	1
O=C(CSc1n[nH]c(-c2ccco2)n1)N1c2ccccc2Sc2ccccc21	.	52*	0.5	48	.	0.5
SMILES	sEH act	CYP2C9 inhib	CYP2C9 act	CYP2C19 inh	sEH inh	CYP2C19 act
Oc1ccc(-c2nnc(SCC3CCCCC3)o2)cc1	-2	-107	2.1*	3	1	1
CCOc1ccc(CC(=O)Nc2c(C(N)=O)oc3ccccc23)cc1OCC	-12	.	.	.	10	.
O=C(Nc1ccc(Cc2ccncc2)cc1)c1ccco1	-31	98*	0	96*	31	0
CN(C)CCCN1C(=O)C(O)=C(C(=O)c2cc3ccccc3o2)C1c1ccccc1 (configuration not stated)	.	11	0.9	-5	.	1.1
CN(C)CCCNC(=O)c1ccc(Cl)c(S(=O)(=O)N(C)c2ccccc2)c1	2	-5	1	97*	-3	0
Cc1ccccc1NC(=O)Cn1nc(C(F)(F)F)cc1C1CC1	8	-8	1.1	72*	-7	0.3
O=c1sc2ccccc2n1CCOc1ccccc1	-6	88*	0.1	98*	4	0
CC(C)(C)c1ccccc1OCCCCCNCCO	.	-2	1	7	.	0.9
C/C(N)=C(/C#N)C(=O)COC(=O)c1cc(S(=O)(=O)N2CCCCC2)ccc1C	10	20	0.8	51*	-10	0.5
COc1ccccc1-n1c(CNC(=O)c2ccco2)nnc1SCC(=O)Nc1cc(C)ccc1C	-15	-103	2*	18	13	0.8
Cc1nc2nc(-c3ccccc3)cn2nc1C	.	24	0.8	52*	.	0.5
O=C(CSc1n[nH]c(-c2ccco2)n1)Nc1sc2c(c1C(=O)Nc1ccccc1)CCCC2	6	84*	0.2	48	-3	0.5
CCOc1ccc(-n2c(SCC(=O)NCc3ccco3)nc3c(c2=O)SCC3)cc1	.	62*	0.4	26	.	0.7
COc1ccc(OC)c2c1C(=O)c1ccccc1C2=O	-10	18	0.8	7	12	0.9
CC(=O)c1cccc(NC(=O)Nc2cnn(Cc3ccc(Cl)cc3Cl)c2)c1	-38	-3	1	-7	38	1.1
CS(=O)(=O)Nc1ccc2c(c1)C(=O)OC2	3	-12	1.1	-10	-5	1.1
Cc1cc2ncn(C3CC(=O)N(Cc4ccc(N5CCCC5=O)cc4)C3=O)c2cc1C (configuration not stated)	-9	37	0.6	30	8	0.7
N#Cc1nc(-c2ccccc2)oc1NCCN1CCCCC1	-7	9	0.9	38	5	0.6
COCCNC(=O)c1ccc(CN2CCOCC2)cc1	3	.	.	.	-3	.
CCc1ccc(NC(=O)C(C)Nc2ccc(S(=O)(=O)NC(C)=O)cc2)cc1 (configuration not stated)	0	10	0.9	11	2	0.9
C=CCNC(=O)CCCOc1ccc(C)cc1	-9	60*	0.4	73*	4	0.3
Cc1ccc(NC(=O)CSc2nc(NS(=O)(=O)c3ccccc3)cc(=O)[nH]2)cc1	1	61*	0.4	23	0	0.8
Cc1cccc(C)c1Nc1nnc(SCc2cc([N+](=O)[O-])cc3c2OCOC3)s1	5	51*	0.5	-5	-2	1.1
CN1CCN(S(=O)(=O)c2ccc(NC(=O)c3ccc(Br)s3)cc2)CC1	-55	59*	0.4	52*	54	0.5
S=C(c1ccc[nH]1)N1CCOCC1	-9	.	.	.	9	.
CC(=O)Nc1cccc(C(=O)OC(C(=O)c2ccc(C)c(C)c2)c2ccccc2)c1 (configuration not stated)	0	4	1	0	-2	1
Cc1ccc(C)c(Cn2nnc3c(=O)[nH]c(C(=O)NCC4CCCO4)nc32)c1 (configuration not stated)	0	.	.	.	1	.
Cc1cc(C)c2ccc(C(=O)O)nc2c1O	5	-12	1.1	-13	-8	1.1
COC(=O)Cn1ncn2c(cc3oc(C)cc32)c1=O	8	27	0.7	-14	-6	1.1
